# Pol eta inh-1: inhibitors of human DNA polymerase eta. Q9Y253. recombinant Pol eta, fluorescent DNA replication assay. Potency, µM (top dose mostly 114 µM), hits mostly inhibitors. actives 1.2% (n = 390,000)
#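 Pol eta (10 nM) was preincubated with compounds for 15 min at room temperature, after which fluorescent replication substrate (50 nM final) was added to start the reaction. Fluorescence was read kinetically at 0 and 10 min.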
# POLI inh: DNA polymerase iota (human) inhibition | Q9UNA4 | Pol iota fluorescent replication assay, 10 min | Potency, µM (titrated, usually from 115 µM), most hits filed as inhibitors | actives 1% (n = 390,000)
# Target sequence (Q9UNA4 whole entry, looked up): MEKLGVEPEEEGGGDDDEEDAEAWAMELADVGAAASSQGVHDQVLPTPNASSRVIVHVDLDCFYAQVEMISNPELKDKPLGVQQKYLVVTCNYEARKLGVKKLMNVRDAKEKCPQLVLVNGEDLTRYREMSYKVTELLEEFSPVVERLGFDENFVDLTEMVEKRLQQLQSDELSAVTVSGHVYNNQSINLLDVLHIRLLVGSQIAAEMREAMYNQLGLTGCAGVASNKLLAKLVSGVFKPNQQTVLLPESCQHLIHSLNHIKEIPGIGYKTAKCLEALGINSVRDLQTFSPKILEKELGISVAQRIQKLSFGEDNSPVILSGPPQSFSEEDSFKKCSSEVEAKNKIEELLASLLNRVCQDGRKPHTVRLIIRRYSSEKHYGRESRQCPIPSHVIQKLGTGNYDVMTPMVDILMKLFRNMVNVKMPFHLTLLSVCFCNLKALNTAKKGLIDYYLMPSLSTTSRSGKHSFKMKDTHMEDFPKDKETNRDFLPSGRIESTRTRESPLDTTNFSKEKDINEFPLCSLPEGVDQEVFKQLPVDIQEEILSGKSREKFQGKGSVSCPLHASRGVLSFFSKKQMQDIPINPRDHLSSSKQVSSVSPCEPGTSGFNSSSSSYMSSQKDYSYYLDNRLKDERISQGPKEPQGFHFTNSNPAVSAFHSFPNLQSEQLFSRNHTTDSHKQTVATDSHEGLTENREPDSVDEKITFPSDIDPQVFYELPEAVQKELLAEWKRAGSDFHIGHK
#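 Pol iota at 10 nM preincubated 15 min with compounds at room temperature; reaction started with fluorescent substrate, 50 nM final. Fluorescence read kinetically at 0 and 10 min; buffer-only wells as negative control.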
# POLB inh: inhibitors of human DNA polymerase beta. actives 1.3% (n = 340,000). Pol beta primer extension/strand displacement, fluorescence kinetic. Potency, µM (highest dose often 114 µM), usual class: inhibitors. P06746
#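 Pol beta (10 nM) was preincubated with compound for 15 min at room temperature. The reaction was then started with 50 nM substrate and read immediately and after a further 10 min at room temperature.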
# Pol kappa inh-1: DNA polymerase kappa (human) inhibition; AID 588579; actives 0.53% (n = 400,000); Potency, µM (series often up to 107 µM), most hits filed as inhibitors; purified Pol kappa, fluorescent DNA synthesis assay, 10 min
#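 10 nM Pol kappa preincubated 15 min at room temperature with compounds, then reaction started with substrate at 50 nM final. Fluorescence read kinetically at 0 and 10 min; buffer-only wells served as negative control.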
# WRN inhibitor: WRN helicase (human) inhibition; actives 0.46% (n = 360,000); WRN helicase unwinding, fluorescent forked duplex, kinetic; Potency, µM (highest dose often 114 µM), most hits filed as inhibitors; Q14191; AID 651768; note: nearly all actives have a fitted effect of over 55% in size
#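 Kinetic fluorescence helicase assay: unwinding of a quenched forked DNA duplex (100 nM final) with 2 mM ATP final raises red fluorescence (525/598 nm). Compounds sat 15 min at room temperature with 20 nM WRN beforehand.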
# GALK inh confirm: confirmation of human galactokinase (GALK) inhibitors; actives 70% (n = 150); shares compounds with Pol eta inh-1; Potency, µM (titrated, usually from 115 µM), hits mostly inhibitors; purified GALK, Kinase-Glo ATP depletion luminescence; AID 2015
# GALK redox cs: generates H2O2 by redox cycling, flagging GALK artifacts | shares compounds with Pol eta inh-1 | Phenol red-HRP H2O2 redox cycling, absorbance 600 nm | Potency, µM (top dose mostly 115 µM), most hits filed as inhibitors | actives 40% (n = 150) | AID 2035
# HEK293 viability: reduces HEK-293 cell viability in GALK counter-screen. HEK-293 viability, ATP luminescence (CellTiter-Glo), 24/48 h. shares compounds with Pol eta inh-1. Potency, µM (series often up to 46.1 µM), hits mostly inhibitors. actives 10% (n = 170)
# Pol kappa inh-2: confirmation of human DNA polymerase kappa inhibitors | shares compounds with Pol eta inh-1 | Potency, µM, hits mostly inhibitors | purified Pol-kappa, fluorescent strand-displacement substrate | actives 76% (n = 920)
# Pol eta inh-2: Pol eta (human) inhibition, cherry-pick confirmation; shares compounds with Pol eta inh-1; Pol eta primer extension, TAMRA/BHQ fluorescence, 10 min; Potency, µM, usual class: inhibitors; actives 64% (n = 2,600); AID 720502
# Numbers stand for hits; i = inactive; ? = inconclusive; nt = no result given; ! = repeats disagree; [ ] = dose if it differs, or a comment. This is a sample that favours compounds with a hit; in the whole collection about 2.3% have one here. Calls come from the whole dose curve; as a rule, active = well fitted curve in the direction sought with a large enough effect; inconclusive = small, poorly fitted or top-dose-only effect, or another doubt; inactive = no such curve, though single readings can be large; an effect the other way counts as inactive or inconclusive.
SMILES,Pol eta inh-1,POLI inh,POLB inh,Pol kappa inh-1,WRN inhibitor,Pol eta inh-2,others
CCc1ccc(OCC(=O)N/N=C\c2ccco2)c([N+](=O)[O-])c1,?,20µM,?,79µM,?,?,
O=C(NNC(=O)C1CC1)c1cc2cc3ccccc3nc2s1,i,i,?,i,i,nt,
COc1ccc(C(=O)Nc2ccc(C(=O)OCc3cc(=O)n4nc(C5CC5)sc4n3)cc2)cc1,i,?,?,i,nt,nt,
COC(=O)Cc1cc(C)cc2c(=O)cc(-c3ccoc3)oc12,50µM,?,nt,i,?,?,
Cc1ccc(-c2nc3c(C)cccn3c2Nc2ccccc2C)s1,i,i,i,i,nt,nt,
O=C(c1cc(-c2ccco2)on1)N1CCCc2ccccc21,79µM,?,35µM,79µM,i,?,
CCOc1ccc(N=Nc2c(=O)[nH]n3c(=O)cc(C)[nH]c23)cc1,i,i,i,i,i,nt,
O=c1/c(=C/c2ccccn2)sc2nc3ccccc3n12,?,i,?,i,i,nt,
O=C(COc1ccccc1)N/N=C/c1sc(=O)n(Cc2cccc(C(=O)O)c2)c1Cl,22µM,?,i,i,i[11.6 µM],34,
CCC(=O)N1CCc2cc(S(=O)(=O)CCC(=O)N3CCN(c4ccccc4)CC3)ccc21,i,i,i,i,i,nt,
O=C1/C(=C/c2ccncc2)CCC/C1=C\c1ccncc1,45µM,10µM,i,i,?,?,
O=C(COC(=O)c1cncc(Br)c1)Nc1nnc(-c2ccccc2)o1,40µM,?,nt,?,i[11.6 µM],60,
CN=c1scc(C)n1/N=C/c1ccc(O)c(O)c1O,3.55µM,7.94µM,5.01µM,12.6µM,20µM,53.6,
NS(=O)(=O)c1ccc(NCc2ccccc2OCc2ccccc2F)cc1,i,i,i,i,i,nt,
CCCCC1=CC2=CC(=O)C(C)(OC(=O)C3CCCC3)C(=O)C2=CO1 (centres undefined),39.8µM,50.1µM,i,79.4µM,?,?,
O=C(Nc1cc(F)ccc1F)c1cnn2c1NC(=C1CC1)C=C2C(F)F,nt,i,nt,i,nt,nt,
CCOC(=O)c1scc(-c2ccccc2)c1S(=O)(=O)Nc1ccc(N(C)C)cc1,i,i,i,i,nt,nt,
O=C(NCc1nc2ccccc2[nH]1)c1ccc(S(=O)(=O)N2CCCC2)cc1,i,i,i,i,i,nt,
CCOC(=O)Nc1sc2c(c1C#N)CCC(C)C2 (centres undefined),i,i,i,i,i,nt,
COc1cc(/C=C2\SC(=S)N(NC(=O)c3ccccc3O)C2=O)ccc1O,?,14µM,?,?,56µM,nt,Pol kappa inh-2=42
O=C(O)c1ccc([N+](=O)[O-])c2c1C(=O)c1ccccc1C2=O,i,i,nt,i,i,nt,
COc1ccc(C2=Nn3c(nnc3-c3ccccc3OC)SC2)cc1OC1CCOC1 (centres undefined),i,i,nt,45µM,nt,nt,Pol kappa inh-2=4.2
O=C(N/N=C/c1ccc([N+](=O)[O-])s1)c1ccncc1,i,?,i,i,i,nt,
COc1cccc(Cc2nc3ccccc3nc2SCC(=O)N2CCCc3ccccc32)c1,i,i,?,i,nt,nt,
CCCc1cc(=O)oc2c(C)c(OCC(=O)N3CCC[C@@H]3C(=O)O)ccc12,i,i,i,i,i,nt,
SMILES,Pol eta inh-1,POLI inh,POLB inh,Pol kappa inh-1,WRN inhibitor,Pol eta inh-2,others
CC(=O)Nc1ccc(/C=C/C(=O)c2ccc(-n3nncc3-c3ccccc3)cc2)cc1,nt,?,nt,i,nt,nt,
CC(=O)c1cccc(-c2ccc3c(=O)[nH]c(Nc4ccccc4)cc3c2)c1,20µM,?,nt,?,i,75.7,
COc1ccc(NC(=O)c2cc3c(C)nn(-c4ccccc4)c3s2)c(OC)c1,i,i,i,i,nt,nt,
Cc1[nH]c2ccccc2c1C1(O)C(=O)N(Cc2ccccc2)c2ccc(Cl)cc21 (centres undefined),i,i,i,i,nt,nt,
COc1cc(/C=C2/C(=N)N3C(c4ccccc4)=CSC3=NC2=O)ccc1OCC(=O)O,20µM,i,i,i,i[11.6 µM],?,
C=CCN(CC=C)c1ccc(/C=C/c2ccnc3ccccc23)cc1,nt,i,nt,i,nt,nt,
O=C(c1cccc(Cl)c1Cl)N(Cc1ccco1)Cc1cccs1,nt,i,nt,i,nt,nt,
COc1ccc(NC(=O)c2cc(C)nc3ccccc23)cc1S(=O)(=O)N1CCOCC1,i,i,nt,i,i,nt,
CC(=O)N1CCc2c(sc(NC(=O)C3COc4ccccc4O3)c2C(N)=O)C1 (centres undefined),22.4µM,i,i,i,i,47.8,
CCOc1ccccc1NC(=O)N1CCc2c(sc(C)c2CC)C1c1ccccc1 (centres undefined),i,i,i,i,nt,nt,
Cc1cc(C(F)(F)F)nc(SCc2ccc(C(=O)O)o2)n1,8.91µM,22.4µM,39.8µM,i,i[11.6 µM],?,
C=CCc1cccc(C=NNC(=O)CN2CCN(Cc3ccccc3)CC2)c1O,nt,nt,nt,i,nt,nt,
Cc1nnc(NC(=O)c2cc(-c3ccncc3)nc3c(C)cccc23)s1,45µM,79µM,i,i,i,67,
O=c1[nH]c2ccc(S(=O)(=O)N3CCN(S(=O)(=O)c4c(F)cccc4F)CC3)cc2[nH]c1=O,nt,nt,nt,nt,nt,nt,Pol kappa inh-2=53
O=C1C=CC(=O)N1CCCCCCCCCCN1C(=O)C=CC1=O,35µM,?,nt,i,3.2µM,nt,Pol kappa inh-2=?
COc1ccc(OCC(=O)N/N=C/c2cccn2-c2cccc(C(=O)O)c2)cc1,5µM,10µM,nt,79µM,?,30,Pol kappa inh-2=21
Cc1ccc(OCC(=O)OCc2cc(=O)n3nc(-c4cccs4)sc3n2)cc1,i,?,?,i,nt,nt,
O=C(O)CN1C(=O)/C(=C\c2cccc(OCc3ccc(Cl)cc3Cl)c2)SC1=S,79.4µM,?,i,i,i[11.6 µM],?,Pol kappa inh-2=47.4
CCOC(=O)C1(Cc2cccc(F)c2)CCN(C(=O)COC)CC1,i,i,i,i,i,nt,GALK inh confirm=i;GALK redox cs=i;HEK293 viability=i
CCCn1c(=O)c2c(C(=O)OCC)cc(-c3ccco3)nc2n(CCC)c1=O,i,i,i,i,i,nt,
O=C1c2ccccc2C(=O)N1c1ccc(O)cc1,nt,?,nt,i,nt,nt,

# From PubChem
